SENP8 block-1: blocks the human protease SENP8; purified SENP8, Z-RLRGG-aminoluciferin cleavage, luminescence; inhibition, % at 10 µM; actives 1.2% (n = 330,000); AID 2540; in the data active = inhibition above about 50%
Target sequence (Q96LD8 whole entry, looked up): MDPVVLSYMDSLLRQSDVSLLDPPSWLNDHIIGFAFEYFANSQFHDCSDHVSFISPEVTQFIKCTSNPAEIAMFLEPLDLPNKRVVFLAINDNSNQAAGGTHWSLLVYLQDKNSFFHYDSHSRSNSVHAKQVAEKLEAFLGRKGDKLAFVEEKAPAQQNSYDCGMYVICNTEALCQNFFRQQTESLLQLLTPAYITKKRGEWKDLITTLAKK
SENP8 block-2: SENP8 (human) protease inhibition | actives 0.64% (n = 360,000) | Q96LD8 | recombinant SENP8, Nedd8 substrate fluorescence | inhibition, % at 20 µM; in the data active = inhibition mostly above about 40%, no sharp cut-off; inactive = mostly below about 27%
SENP6 block: inhibitors of human SENP6 protease | Q9GZR1 | Recombinant SENP6 catalytic domain, aminoluciferin luminescence | inhibition, % at 10 µM | actives 1.8% (n = 330,000) | AID 2599;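 active = inhibition above about 50% at the single tested dose, limit read from the data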;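 note: plate controls were DMSO wells with enzyme for no effect and DMSO wells lacking enzyme for full effect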
Target sequence (Q9GZR1 628-1112 limits assumed): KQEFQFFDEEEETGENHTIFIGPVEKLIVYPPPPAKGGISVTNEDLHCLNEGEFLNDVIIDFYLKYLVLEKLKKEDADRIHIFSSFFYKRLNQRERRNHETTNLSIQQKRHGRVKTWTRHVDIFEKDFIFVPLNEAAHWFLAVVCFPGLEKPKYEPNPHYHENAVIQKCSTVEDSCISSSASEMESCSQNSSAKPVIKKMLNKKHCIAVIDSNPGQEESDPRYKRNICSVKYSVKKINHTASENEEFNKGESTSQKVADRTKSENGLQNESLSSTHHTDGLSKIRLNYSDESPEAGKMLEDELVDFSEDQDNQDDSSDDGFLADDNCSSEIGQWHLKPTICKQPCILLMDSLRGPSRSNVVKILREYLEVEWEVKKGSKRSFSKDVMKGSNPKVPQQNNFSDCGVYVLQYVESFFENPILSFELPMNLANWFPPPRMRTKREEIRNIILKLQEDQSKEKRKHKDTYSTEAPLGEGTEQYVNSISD
SENP7 inh: blocks the human protease SENP7; inhibition, % at 5 µM; Q9BQF6; AID 434973; recombinant SENP7, Z-RLRGG-aminoluciferin luminescence, 40 min; actives 1.5% (n = 330,000);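 active = inhibition above about 50% at the single test dose, limit read from the data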;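 note: plate controls were DMSO with enzyme for no effect and no enzyme buffer wells for full effect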
C8 TRAIL sens: sensitizes caspase-8 expressing cells to TRAIL. inhibition (viability loss, TRAIL sensitization), % at 10 µM. NB7+C8 cells + TRAIL, ATPlite viability luminescence. actives 1% (n = 360,000). AID 624354;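 active = compounds causing at least 50% loss of cell viability in the single-dose screen, relative to plate controls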
PPC-1+TRAIL kill: kills PPC-1 cancer cells in the presence of TRAIL | PPC-1 cells + TRAIL, ATPLite viability luminescence | cell killing (% activity), % at 4 µM or 5 µM | actives 0.41% (n = 220,000) | AID 1443;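 active = cell killing above 50% in the first pass at 4 µM, then a duplicate retest at 5 µM averaging 50% or more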;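 note: plate controls were cells with TRAIL plus DMSO for no effect and medium-only wells lacking cells for full effect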
SENP8 inh conf: SENP8 (human) inhibition, single concentration confirmation. shares compounds with SENP8 block-2. purified SENP8, Nedd8-AMC/pro-Nedd8 cleavage fluorescence, 30 min. inhibition, % at 25 µM. actives 15% (n = 1,400). AID 624319; in the data active = inhibition mostly above about 39%, no sharp cut-off; inactive = mostly below about 34%
An asterisk follows results filed as active; · = not tested or not shown. Rows were chosen to be rich in hits. Some 3% of all compounds tested hit in one or more screens of this group.

SMILES | SENP8 block-1 | SENP8 block-2 | SENP6 block | SENP7 inh | C8 TRAIL sens | PPC-1+TRAIL kill | SENP8 inh conf
Cc1cc(NC(=O)COC(=O)COc2ccc3c4c(c(=O)oc3c2)CCC4)no1 | 1.8 | -140.4 | 1.9 | -2.5 | -2.9 | 7.4 | ·
COc1ccc(-c2cc(C(F)(F)F)c3c(=O)n(-c4ccccc4)[nH]c3n2)cc1 | 22.6 | 40.8* | 45.8 | 3.8 | 1.5 | 18.6 | 32.0
O=C(Nc1ccccc1)c1ccc(Nc2c([N+](=O)[O-])cc([N+](=O)[O-])c3ccccc23)cc1 | -5.1 | 55.6* | 9.4 | -4.0 | 31.2 | 19.5 | 30.9
CCOC(=O)c1ccc(NC(=O)CN2CCc3ccccc3C2)cc1 | -3.9 | 48.6* | 11.4 | -4.0 | 8.4 | 22.2 | 46.7*
COc1ccc(NC(=O)c2cccc(S(=O)(=O)N3CCOCC3)c2)cn1 | 5.6 | 79.6* | -2.8 | 0.5 | -5.9 | -8.0 | 5.3
CCN(CC)S(=O)(=O)c1ccc(N2CCOCC2)c(NC(=O)CC23CC4CC(CC(Br)(C4)C2)C3)c1 | -8.0 | 8.9 | -16.3 | 2.7 | 4.3 | 11.7 | ·
O=C1NC(c2ccc(Cl)cc2)Nc2ccccc21 (centres undefined) | -3.1 | -186.5 | -6.4 | 6.3 | 25.2 | 10.0 | ·
COc1ccc(N2Nc3n[nH]c(N)c3N2)cc1 | -6.2 | 50.8* | 19.3 | 15.6 | -2.6 | 14.9 | 10.4
COc1ccccc1CNC(=O)[C@H](C)NC(=O)C1CCN(C(=O)[C@@H]2CCCN2C(=O)OC(C)(C)C)CC1 | 8.2 | 44.9* | 0.8 | -0.6 | -6.4 | · | 14.4
Cc1cc(O)c(C(C)C)cc1N=Cc1ccccc1O | 3.5 | 82.4* | -0.4 | 7.2 | -6.2 | 17.3 | 23.5
COc1ccc(-c2c(-c3cc(OC)cc(OC)c3)n(C)c3ccc(Br)cc23)cc1 | 0.8 | -484.9 | -7.5 | -6.1 | 5.4 | · | ·
Nc1ncnc(Nc2ccccc2Oc2ccccc2)n1 | · | 3.0 | · | · | 13.2 | · | ·
COC(=O)CN1C(=O)S/C(=C/c2ccc(N3CCCCC3)o2)C1=O | -13.6 | 41.9* | -4.4 | -6.6 | 14.4 | 22.1 | 27.1
CC(=O)CC(C)(C)NC(C)=S | -0.4 | -4.4 | -4.3 | 0.8 | -0.9 | -11.2 | ·
O=C(/C=C/CCc1ccc2c(c1)OCO2)N1CCCCC1 | 2.8 | 57.1* | -8.2 | 7.6 | 3.3 | · | -0.1
O=[N+]([O-])c1ccc(Cl)cc1NCc1cccnc1 | 0.1 | 50.9* | -5.0 | -2.2 | 8.0 | · | 13.5
O=C(CSc1ccccc1)Nc1ccc(-c2nc3ccccc3[nH]2)cc1 | -17.8 | -69.6 | -12.5 | 23.3 | 24.1 | 31.5 | ·
COc1cc(C(c2c(C)[nH][nH]c2=O)c2c(C)[nH][nH]c2=O)ccc1OS(=O)(=O)c1ccccc1 | -1.1 | 41.8* | -4.2 | 1.2 | -13.0 | 13.6 | 12.9
C/C(=C\C(=O)c1ccccc1)Nc1ccc2c(c1)OCO2 | -17.9 | 66.9* | -11.0 | 0.9 | 23.4 | -24.4 | 20.7
CC(C)=CCc1c(O)cc2c(c1O)C(=O)CC(c1ccccc1)O2 (centres undefined) | -10.8 | 41.6* | -13.8 | 6.1 | 8.2 | · | 14.3
O=C(Nc1ccc(N2CCN(C(=O)c3ccccc3)CC2)cc1)c1ccc([N+](=O)[O-])o1 | · | 51.3* | · | · | 70.4* | 36.9 | 31.2
CC(C)[C@H](NC(=O)N1c2ccccc2NC(=O)[C@@H]1C(C)C)C(=O)N[C@H](Cc1ccccc1)C(=O)O | 0.6 | 40.0* | -0.4 | -9.4 | 19.0 | · | -0.1
O=[N+]([O-])c1ccc(N2CCN(Cc3ccccc3)CC2)c2c1no[n+]2[O-] | · | 42.0* | · | · | 93.6* | · | 83.5*
Cc1cc(O)c(C(C)C)cc1N=Cc1cc([N+](=O)[O-])ccc1O | -1.1 | 72.9* | 24.6 | 14.2 | 5.1 | 21.3 | 21.1
Cc1cc(Br)ccc1-n1[nH]c(C)c(C=Nc2cccc3nsnc23)c1=O | 12.2 | 53.9* | 14.2 | 14.0 | -16.7 | 11.1 | 11.6
SMILES | SENP8 block-1 | SENP8 block-2 | SENP6 block | SENP7 inh | C8 TRAIL sens | PPC-1+TRAIL kill | SENP8 inh conf
O=C(Nc1cccc2ncccc12)c1ccc(OCc2ccccc2)cc1 | -14.4 | -11.5 | -12.1 | -9.2 | 25.5 | -9.9 | ·
CCCN(CCC)CCCNc1ccc(C(=O)Nc2cccc(OC)c2)cc1[N+](=O)[O-] | -6.2 | 35.3* | -9.0 | -15.7 | -3.3 | 4.6 | 5.6
CC1(C(=O)NS(=O)(=O)C2CC2)CCN(C(=O)c2ccc(F)c(Cl)c2)C1 (centres undefined) | · | 18.0 | · | · | -7.5 | · | ·
COc1ccc(/C=C2\CCCC3C2=NN(C(=O)CSc2ncn[nH]2)C3c2ccc(OC)cc2)cc1 (centres undefined) | -6.6 | -86.3 | -0.4 | 2.9 | 21.3 | -6.3 | ·
Cn1cccc1/C=C1\CC(C(C)(C)C)C/C(=C\c2cccn2C)C1=O (centres undefined) | 2.9 | 14.5 | 19.3 | 8.5 | 10.2 | -10.7 | ·
CCN(CC)C(=O)C1c2ccccc2Oc2ccccc21 | -5.0 | -31.4 | 19.7 | 1.1 | -8.1 | · | ·
CCOC(=O)N1CCN(C(=O)CCN2C(=O)/C(=C\c3ccccc3OC)SC2=S)CC1 | -11.3 | 22.0 | -12.2 | 7.1 | -11.0 | · | ·
Cc1ccc(CN2CC(C(=O)O)CC2=O)cc1 (centres undefined) | -0.1 | 40.5* | -2.9 | 3.7 | 10.8 | 8.1 | 21.4
CCCn1nc([N+](=O)[O-])c(C(C#N)c2nc3ccccc3o2)c(Cl)c1=O (centres undefined) | 6.5 | 42.7* | 7.5 | -6.2 | 6.7 | -0.5 | 31.9
c1cc2c3c(cccc3c1)-c1cnccc1-2 | · | -483.8 | · | · | 4.5 | · | ·
Oc1ccc(C=NCCc2ccccc2)cc1 | -9.1 | 10.7 | -2.9 | -7.8 | 2.7 | · | ·
Nc1nc(-c2ccc(C(=O)O)cc2)cs1 | -8.6 | -167.8 | -9.0 | 0.5 | -8.1 | 15.6 | ·
O=C(O)/C=C/C(=O)Nc1ccc(O)cc1 | -4.3 | 80.9* | -10.1 | -3.8 | -14.8 | 3.2 | 31.3
Cc1nnc(N/N=C/c2cccc(C(F)(F)F)c2)n1N | 2.5 | 48.9* | 3.4 | 4.1 | 1.7 | · | 22.1
CC(C)CC(=O)NC(=S)Nc1ccccc1N1CCCC1 | 9.7 | 59.0* | 27.1 | 6.7 | 9.2 | -5.5 | 40.5
CCCCC(=O)c1c(O)c2ccccc2oc1=O | 1.9 | 16.3 | 4.4 | 1.7 | -8.6 | 19.5 | ·
CN(C)CCCN(C(=O)c1ccc(S(=O)(=O)N2CCc3ccccc3C2)cc1)c1nc2c(F)cc(F)cc2s1 | 0.2 | 25.9 | -4.6 | 1.0 | 28.8 | · | ·
CCCCCCn1ccc(=N)cc1 | -3.0 | 21.1 | 13.6 | -3.1 | 22.1 | 14.4 | ·
Cc1ccc(Nc2cc(C)c(O)c(C)c2)cc1 | 1.7 | 47.5* | 7.8 | 7.7 | 7.3 | · | 66.5*
CC(C)(C)c1cc(CCC(=O)NCCc2ccccn2)cc(C(C)(C)C)c1O | -4.2 | 9.7 | -7.6 | -5.7 | 10.4 | · | ·

Screening data as filed in PubChem.
